According to PubChem BioAssay (NCI):
Where “and” joins values, the source holds several entries; their conditions need not be identical. Equal entries are not always repeated. Compounds without any hit were thinned out: in the full panel of roughly 79,000, 15% have a hit. Rule as the data show it: active = growth inhibition above about 70%; inactive = the rest.

Columns and labels:
[1] = NCI Yeast Anticancer Drug Screen. Data for the rad50 strain (AID 155);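 also: 0% = growth of vehicle-only cultures of the same strain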; details: S. cerevisiae rad50 strain growth inhibition; at 50.0 µM; hits give high values
Method in brief: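 Relative growth inhibition (compound vs vehicle) was measured in yeast with a defined repair-gene alteration.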

[2] = NCI Yeast Anticancer Drug Screen. Data for the mec2-1 strain (AID 157); details: S. cerevisiae mec2-1 strain, at 50.0 µM, hits give high values
Method in brief: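 Vehicle-treated cultures served as reference for growth inhibition of compound-exposed mec2-1 yeast.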

[3] = NCI Yeast Anticancer Drug Screen. Data for the sgs1 mgt1 strain (AID 161);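 also: 0% = growth of cultures given vehicle only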; details: S. cerevisiae sgs1 mgt1 strain, at 50.0 µM, hits give high values
Method in brief: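 Read-out: growth inhibition vs vehicle controls. Cells: mutant yeast strain deficient in DNA damage repair.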

[4] = NCI Yeast Anticancer Drug Screen. Data for the cln2 rad14 strain (AID 165);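 also: 0% = growth equal to vehicle treated cultures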; details: S. cerevisiae cln2 rad14 strain, at 50.0 µM, hits give high values
Method in brief: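 Each compound was tested on cln2 rad14 yeast. Inhibition of growth was calculated against vehicle-exposed controls.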

[5] = NCI Yeast Anticancer Drug Screen. Data for the bub3 strain (AID 167); details: S. cerevisiae bub3 mutant strain, at 50.0 µM, hits give high values
Method in brief: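 Screening used yeast with an engineered genetic alteration affecting cell cycle control. Compound-exposed cultures were compared with vehicle cultures, and reduced growth was taken as inhibition.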

[6] = NCI Yeast Anticancer Drug Screen. Data for the mlh1 rad18 strain (AID 175); details: S. cerevisiae mlh1 rad18 strain growth inhibition; at 50.0 µM; hits give high values
Method in brief: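 Vehicle-treated cultures served as the reference for growth inhibition in a yeast strain carrying DNA damage repair alterations exposed to each compound.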

Measured: growth inhibition

O=C(NC(=O)C(C(=O)c1ccccc1)c1ccccc1)c1ccccc1 (configuration not stated)
inactive: [1] -3.95% and 2.65% | [2] 2.1% and -1.35% | [3] -6.9% and -12.2% | [4] 0.15% and 9.9% | [5] 5.6% and -4.05% | [6] -5.05% and -6.25%

COC(=O)C1(C)CCCC2(C)c3cc(OC)ccc3C=CC12 (configuration not stated)
inactive: [1] 14.5% and 6.75% | [2] -1.8% and 8.1% | [3] -0.6% and 2.55% | [4] -0.6% and 4.75% | [5] 2.5% and 21.5% | [6] 4.45% and 1.2%

N#Cc1c(-c2ccccc2)cc(-c2ccccc2)n(C2OC(CO)C(O)C(O)C2O)c1=O (configuration not stated)
inactive: [1] -14.6% and -8.2% | [2] -2.85% and -9.1% | [3] 4.85% and -5.85% | [4] 1.2% and 12.4% | [5] 5.65% and 8.3% | [6] -7.95% and -10.8%

O=C1NC(=S)S/C1=C/c1ccnc2ccccc12
inactive: [1] 18.2% and 6.7% | [2] 14.8% and 9.3% | [3] 19.4% and -3.1% | [4] 20.9% and -32.1% | [5] 5.45% and -8.75% | [6] 1.25% and -11.6%

CC(=O)c1c(-c2cccc3ccccc23)c(C#N)c(=S)n(C2OC(CO)C(O)C(O)C2O)c1-c1ccccc1 (configuration not stated)
inactive: [1] 21.2% and 31.6% | [2] 17.9% and -8.45% | [3] 42.1% and 34.2% | [4] 25.7% and 23.8% | [5] 34.9% and 12.3% | [6] 21.6% and 24.7%

C=CCSC1=NC(=O)C(CCCC)C(=O)N1C (configuration not stated)
inactive: [1] 7.75% and -1.7% | [2] 2.65% and 7.25% | [3] 4.25% and 6.3% | [4] -35.5% and -24.9% | [5] -22% and 7.5% | [6] 10.8% and 7.5%

O=C(O)c1cc(N=Nc2ccc([N+](=O)[O-])cc2)ccc1O
inactive: [1] 51.1% and 26.6% | [2] -34% and 8.2% | [3] -13.7% and 12.2% | [4] 10.2% and -34.8% | [5] 9.75% and 27.4% | [6] 18.2% and 49%

O=c1[nH]c(CCc2ccccc2)nc2ccccc12
inactive: [1] -5.1% and -47.5% | [2] 7.85% and -42.1% | [3] -7.2% and -23.5% | [4] -38% and -11.1% | [5] -26.8% and -31.9% | [6] -2.8% and -4.05%

CCCCC(CC)CCC(C)OC(=O)CCl (configuration not stated)
inactive: [1] 15.4% and 0.5% | [2] -2.8% and -6.75% | [3] 2.5% and -19.6% | [4] -36.4% and -22.6% | [5] -6.25% and -15.2% | [6] -1.9% and 10.2%

CCCCCC(Br)C(Br)CC(Br)C(Br)CCCCCCCC(=O)c1ccc2ccccc2c1O (configuration not stated)
inactive: [1] 2.8% and 22.1% | [2] -2.05% and 0.5% | [3] 10.4% and 2.9% | [4] 8.05% and -2.25% | [5] -18.3% and 5.9% | [6] -3.1% and 7.15%

OC1C2COC(O2)C(O)C1O (configuration not stated)
inactive: [1] -0.4% and -29.9% | [2] -5.45% and -7.65% | [3] 7.4% and -6.7% | [4] -16.2% and -35% | [5] -1.5% and 5.9% | [6] 7.05% and -18.7%

OC1Cc2ccccc2CC1O (configuration not stated)
inactive: [1] -20.1% and -35.1% | [2] -41.4% and -39.9% | [3] -36.5% and -12.3% | [4] -19.6% and -1.5% | [5] -26.1% and -8.8% | [6] -5.8% and -14.7%

COc1ccc(COC(=O)NCC(=O)NC(C)C(=O)NC(Cc2ccccc2)C(=O)OCc2ccccc2)cc1 (configuration not stated)
inactive: [1] -6.5% and 3.15% | [2] -10.4% and -13.6% | [3] -14.9% and -1.9% | [4] -21.1% and -17.6% | [5] -0.7% and 1.65% | [6] 4.25% and 6.25%

CC(=O)c1c(-c2ccc(Cl)cc2)c(C#N)c(=S)n(C2OC(CO)C(O)C(O)C2O)c1-c1ccccc1 (configuration not stated)
inactive: [1] 5.1% and 4.5% | [2] 1.95% and 6.1% | [3] 28.1% and 34.5% | [4] 33.1% and -7.6% | [5] -2.95% and 39.5% | [6] 56.6% and 15.9%

CCCCCC(O)C1C(=O)OC(C)C(O)/C=C/C=C/C=C/C=C\C=C(\C)C(O)CC(O)CC(O)CC(O)CC(O)CC(O)CC1O (configuration not stated)
inactive: [1] 2.6% and 13.8% | [2] 16.9% and -17.5% | [3] -18.1% and -4.65% | [4] 68.2% and 1.3% | [5] 5.85% and 12.3% | [6] 62.3% and 6.3%

CCN1C(=O)C=CC1=O
inactive: [1] 3.4% and -19.9% | [2] -2.55% and 13.7% | [3] 11.8% and -8.5% | [4] 6.8% and -30% | [5] 8.8% and -25.5% | [6] 3.55% and -15.4%

O=C(O)CC(c1ccccc1)c1ccccc1
inactive: [1] -47.2% and 9.6% | [2] -39% and -5.4% | [3] -2.95% and 2.15% | [4] 3.35% and -3.55% | [5] -30.6% and -21.7% | [6] -28.1% and -0.95%

C=CCN(CC=C)c1nc2ccccc2c(=O)[nH]1
inactive: [1] 39.6% and -6.7% | [2] 24.2% and -3.7% | [3] 22.5% and -3.8% | [4] 7.9% and -60.1% | [5] -2.25% and -12.4% | [6] 17.2% and 0.45%

CC(C)c1ccc(C(=O)O)cc1
inactive: [1] 11.3% and 24% | [2] -9.2% and 12.3% | [3] 9.55% and 13.2% | [4] -8.2% and 5.9% | [5] -9% and 5.1% | [6] 20.1% and 22.2%

O=[N+]([O-])c1ccc(Cc2ccccc2)cc1
inactive: [1] -2.8% and -37.1% | [2] -32.1% and -23.9% | [3] 7.7% and -11.6% | [4] 3.2% and -9.15% | [5] 13.8% and -11.9% | [6] -30.9% and -14.7%

CC(CCC(C)C(=O)O)C(=O)O (configuration not stated)
inactive: [1] -10.1% and 40.4% | [2] -12.8% and 9.8% | [3] -2.05% and 15.4% | [4] 12.2% and 13% | [5] -15.1% and 22.6% | [6] -0.25% and 27.9%

O=C(O)c1cc(O)c(O)c(O)c1
inactive: [1] 5.3% and 1.55% | [2] -12.6% and -7.9% | [3] 2.2% and 15.6% | [4] 15.6% and -9.5% | [5] 2.25% and 2.85% | [6] 5.8% and 3%
